# In the supplement of paper PMC9135407:
# “And” between values parts separate entries of the source, which are not always exact repeats. Equal entries are not always repeated. Structures can show the parent of a compound that is named as a salt. Screen size: about 5,800 compounds; about 620 (11%) showed activity.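 How the source made its calls: active = score above a cut-off or among the top three wells of a plate; in these data no inactive exceeds 0.85.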 What follows is part of a selection rich in actives, with near analogues and random picks from the rest.
# Test system: primary human hepatic stellate cells (donor 1)
# Experiment: scaled lipid accumulation score (0 = DMSO-like, 1 = nortriptyline-like); higher = stronger HSC inactivation (lipid re-accumulation), active = hit call of the paper
# Conditions: 48 h
# [1] = library stock concentration: 10 mM
# [2] = library stock concentration: 1 mM
# [3] = library stock concentration: 100 uM
# [4] = library stock concentration: 5.9 mM
# [5] = library stock concentration: 3.33 mM
# [6] = library stock concentration: 80 uM
# [7] = library stock concentration: 400 uM
# [8] = library stock concentration: 2 mM
smiles,measurement,setting,value
CC(=O)N[C@H]1[C@@H](O[C@@H]2O[C@H](CC(O)[C@H]3O[C@@H](n4ccc(=O)[nH]c4=O)[C@H](O)[C@@H]3O)[C@H](O)[C@H](O)[C@H]2NC(=O)/C=C/CC(C)C)O[C@H](CO)[C@@H](N)[C@@H]1O (stereo not given in full) [Tunicamycin],scaled lipid accumulation score,library stock concentration: 7 mM,0.058 (inactive)
CN1CC[C@@]2(C)c3cc(OC(=O)Nc4ccccc4)ccc3N(C)[C@@H]12 [Phenserine],scaled lipid accumulation score,[1],0.339 (inactive)
NCCc1ccccn1,scaled lipid accumulation score,[1],≤ 0 (inactive)
CCCCCCC(=O)CCCCCC/C=C/C[C@@H](O)[C@H](O)[C@@](N)(CO)C(=O)O [Myriocin],scaled lipid accumulation score,[2],0.023 (inactive)
O[C@H]1[C@H]2[C@H](O)CCCN2C[C@H]1O [swainsonine],scaled lipid accumulation score,library stock concentration: 28.9 mM,0.01 (inactive)
"Cl.Clc1ccc(N2CCN(Cc3c[nH]c4ncccc34)CC2)cc1 [L-745,870 hydrochloride]",scaled lipid accumulation score,[1],0.902 (active)
"Clc1ccc(N2CCN(Cc3c[nH]c4ncccc34)CC2)cc1 [L-745,870 trihydrochloride]",scaled lipid accumulation score,[1],0.37 (inactive)
CC1=CC(=O)C2=C(C)C[C@H](O)[C@@H]3[C@H](OC(=O)[C@H]3C)[C@H]12 [Austricine hydrate],scaled lipid accumulation score,,≤ 0 (inactive)
CCCCC[C@@H](/C=C/C=C\CCCCCCCC(=O)O)OO,scaled lipid accumulation score,[3],≤ -0.021 (inactive)
CO[C@@H]1C=C2CCN(C)[C@@H]2C2c3cc4c(cc3C(=O)OC21)OCO4 (stereo not given in full) [Ungerine nitrate],scaled lipid accumulation score,,≤ 0 (inactive)
CCCCCCC(=O)O[C@H]1CC[C@H]2[C@@H]3CC(=O)C4=CC(=O)CC[C@]4(C)[C@H]3CC[C@]12C [6-keto Testosterone Enanthate],scaled lipid accumulation score,[2],0.048 (inactive)
O=C1Nc2ccc(Cl)cc2C(c2ccccc2Cl)=NC1O (stereo not given) [Lorazepam],scaled lipid accumulation score,[1],≤ 0 (inactive)
O=C1CC[C@@]2(O)[C@H]3Cc4ccc(O)c5c4[C@@]2(CCN3CC2CC2)[C@H]1O5 [Naltrexone hydrochloride],scaled lipid accumulation score,[4],0.019 (inactive)
same,scaled lipid accumulation score,[1],≤ -0.045 (inactive) and ≤ -0.027 (inactive)
Cl.Oc1ccc2c3c1O[C@H]1c4[nH]c5ccccc5c4C[C@@]4(O)C(C2)N(CC2CC2)CCC314 (stereo not given in full) [Naltrindole hydrochloride],scaled lipid accumulation score,[1],1.1 (active)
O=C(O)/C=C\C(=O)O.O=C1/C(=C/c2ccccc2)C[C@@]2(O)C3Cc4ccc(O)c5c4[C@@]2(CCN3CC2CC2)[C@H]1O5 [BNTX maleate],scaled lipid accumulation score,[1],0.851 (active)
Cl.Oc1ccc2c3c1O[C@H]1c4[nH]c5ccccc5c4C[C@@]4(O)C(C2)N(CC2CC2)CC[C@]314 [Naltrindole hydrochloride],scaled lipid accumulation score,[1],1.33 (active)
Oc1ccc2c3c1O[C@H]1c4[nH]c5ccccc5c4C[C@@]4(O)[C@@H](C2)N(CC2CC2)CC[C@]314 [Naltrindole],scaled lipid accumulation score,[1],0.713 (inactive)
O=C1CC[C@@]2(O)[C@H]3Cc4ccc(O)c5c4[C@@]2(CCN3CC2CC2)[C@H]1O5 [Naltrexone HCl],scaled lipid accumulation score,[5],≤ 0 (inactive)
same,scaled lipid accumulation score,[4],≤ -0.006 (inactive)
same,scaled lipid accumulation score,[1],0.025 (inactive)
C=C(C)CN1CC[C@@]23c4c5ccc(O)c4O[C@H]2c2[nH]c4ccccc4c2C[C@]3(O)C1C5 [SDM25N hydrochloride],scaled lipid accumulation score,[1],0.625 (inactive)
O=C1/C(=C/c2ccccc2)C[C@@]2(O)[C@H]3Cc4ccc(O)c5c4[C@@]2(CCN3CC2CC2)[C@H]1O5 [BNTX maleate salt hydrate],scaled lipid accumulation score,[1],≤ -0.006 (inactive)
Oc1ccc2c3c1O[C@H]1c4[nH]c5c(c4C[C@@]4(O)[C@@H](C2)N(CC2CC2)CC[C@]314)C[C@@]1(O)[C@H]2Cc3ccc(O)c4c3[C@@]1(CCN2CC1CC1)[C@H]5O4 [nor-Binaltorphimine dihydrochloride],scaled lipid accumulation score,[1],≤ -0.055 (inactive) and ≤ 0 (inactive)
Oc1ccc2c3c1O[C@H]1c4[nH]c5ccccc5c4C[C@@]4(O)[C@@H](C2)N(CC2CC2)CC[C@]314 [Naltrindole HCl],scaled lipid accumulation score,library stock concentration: 4.8 mM,0.264 (inactive)
O=C1CC[C@@]2(O)[C@H]3Cc4ccc(O)c5c4[C@@]2(CCN3CC2CC2)[C@H]1O5 [Naltrexone hydrochloride dihydrate],scaled lipid accumulation score,,≤ 0 (inactive)
CCCCCCC(C)(C)c1ccc([C@@H]2C[C@H](O)CC[C@H]2CCCO)c(O)c1,scaled lipid accumulation score,[2],0.004 (inactive)
CN/C(=N\S(=O)(=O)c1ccc(Cl)cc1)N1C[C@H](c2ccccc2)C(c2ccc(Cl)cc2)=N1,scaled lipid accumulation score,[2],≤ 0 (inactive)
COC[C@H]1OC(=O)c2coc3c2[C@@]1(C)C1=C(C3=O)[C@@H]2CCC(=O)[C@@]2(C)C[C@H]1OC(C)=O [Wortmannin],scaled lipid accumulation score,[5],≤ 0 (inactive)
same,scaled lipid accumulation score,[1],≤ 0 (inactive)
CCOC(=O)c1ncn2c1CN(C)C(=O)c1cc(N=[N+]=[N-])ccc1-2,scaled lipid accumulation score,[1],≤ -0.001 (inactive)
CC1=CCCC2C1(C)CCC(C)C2(C)CC/C(C)=C/Cn1c[n+](C)c2c(N)ncnc21 (stereo not given) [Agelasine (stereochemistry of diterpene unknown)],scaled lipid accumulation score,[1],0.317 (inactive)
COc1ccc(N(C(=O)Oc2c(C)cccc2C)c2ccnc(Nc3ccc(N4CCN(C)CC4)cc3)n2)c(OC)c1,scaled lipid accumulation score,[6],0.038 (inactive)
same,scaled lipid accumulation score,[7],0.193 (inactive)
same,scaled lipid accumulation score,[8],≤ 0 (inactive)
same,scaled lipid accumulation score,[5],0.656 (inactive)
same,scaled lipid accumulation score,[1],0.815 (inactive) and 0.679 (inactive)
COc1ccc(-n2nc(C(F)(F)F)cc2-c2ccc(Cl)cc2)cc1,scaled lipid accumulation score,[1],0.006 (inactive)
COc1ccc(/C=C/C(=O)CC(=O)/C=C/c2ccc(OC)c(OC)c2)cc1OC [Dimethoxycurcumin],scaled lipid accumulation score,[2],≤ 0 (inactive)
CCCCC/C=C\C/C=C\C/C=C\C/C=C\CCCC(=O)NC[C@@H](C)O [R-2 Methanandamide],scaled lipid accumulation score,[2],≤ 0 (inactive)
COC[C@@H]([C@H](O)[C@H](O)C(=O)NCC[C@H](C)c1nc(/C=C/C[C@@H]2O[C@]3(C[C@@H](O)[C@@H]2C)O[C@H]([C@H](C[C@H](O)[C@H](C)[C@H](O)[C@H](C)/C=C(C)/C(C)=C/C=C/C(C)=C\C#N)OC)[C@H](OP(=O)(O)O)C3(C)C)co1)N(C)C [Calyculin A],scaled lipid accumulation score,library stock concentration: 500 uM,0.228 (inactive)
C=C1[C@@H](C)[C@H]2[C@H](Cc3ccccc3)NC(=O)[C@]23OC(=O)/C=C/[C@H](O)CCC[C@@H](C)C/C=C/[C@H]3[C@@H]1O [Cytochalasin B],scaled lipid accumulation score,library stock concentration: 10.4 mM,0.806 (inactive)
C=C1[C@@H](C)[C@H]2[C@H](Cc3ccccc3)NC(=O)C23[C@H](OC(C)=O)/C=C/[C@](C)(O)C(=O)[C@@H](C)C/C=C/[C@H]3[C@@H]1O (stereo not given in full) [Cytochalasin D],scaled lipid accumulation score,library stock concentration: 9.9 mM,0.918 (active)
CC[C@@H](C)C(=O)O[C@H]1[C@H](O)[C@H]2[C@@H](CN3C[C@@H](C)CC[C@H]3[C@@]2(C)O)[C@@H]2C[C@]34O[C@]5(O)[C@@H](OC(=O)[C@](C)(O)[C@@H](C)O)CC[C@@]3(C)[C@@H]5[C@@H](OC(C)=O)[C@@H](OC(C)=O)[C@H]4[C@@]21O (stereo in doubt) [Protoveratrine b],scaled lipid accumulation score,[1],≤ 0 (inactive)
COc1ccc2c(c[n+](C)c3c4cc5c(cc4ccc23)OCO5)c1OC [Chelerythrine chloride],scaled lipid accumulation score,[6],≤ -0.016 (inactive)
same,scaled lipid accumulation score,[7],≤ -0.016 (inactive)
same,scaled lipid accumulation score,[1],0.308 (inactive) and 0.167 (inactive)
"COc1ccc2c(c1OC)CN1CCc3cc4c(cc3C1C2)OCO4 (stereo not given) [(d,l)-Tetrahydroberberine]",scaled lipid accumulation score,,≤ 0 (inactive)
COc1ccc2c(c[n+](C)c3c4cc5c(cc4ccc23)OCO5)c1OC [Chelerythrine Chloride],scaled lipid accumulation score,[5],0.656 (inactive)
COc1ccc2c(c[n+](C)c3c4cc5c(cc4ccc23)OCO5)c1OC.Cl [Chelerythrine chloride],scaled lipid accumulation score,[8],1.1 (active)
CCCCC/C=C\C/C=C\C/C=C\C/C=C\CCC(C)C(=O)NCCF (stereo not given),scaled lipid accumulation score,[2],0.05 (inactive)
C/C=C1/C[N+]2(C)CCC34C(=C(C=O)[C@H]1C[C@@H]32)Nc1ccccc14 (stereo not given in full) [Fluorocurarine chloride],scaled lipid accumulation score,,≤ 0 (inactive)
CC(C)C1CNC(C(=O)O)C1CC(=O)O (stereo not given) [Dihydrokainic acid],scaled lipid accumulation score,[1],0.08 (inactive)
CCCCC/C=C\C[C@@H](/C=C/C=C\C/C=C\CCCC(=O)O)OO,scaled lipid accumulation score,[3],≤ -0.021 (inactive)
"CN1[C@@H]2CC[C@H]1C[C@@H](OC(=O)c1cc(Cl)cc(Cl)c1)C2 [3-Tropanyl-3,5-dichlorobenzoate]",scaled lipid accumulation score,[1],0.646 (inactive)
CN1C2CCC1CC(OC(=O)c1cc(Cl)cc(Cl)c1)C2 (stereo not given),scaled lipid accumulation score,[1],1.04 (active)
"Cc1cc(C)cc(C(=O)OC2C[C@H]3CC[C@@H](C2)N3C)c1 (stereo not given in full) [Tropanyl-3,5-dimethylbenzoate]",scaled lipid accumulation score,[1],0.57 (inactive)
C=C(C)[C@H]1O[C@H]2CC[C@@]3(C)[C@@](O)(CC[C@H]4[C@@H]5OC(C)(C)[C@H]6C[C@@H]7C(=C)Cc8c(Cl)cc9[nH]c(c5c9c8[C@@]76O)[C@@]43C)[C@@]23O[C@H]3[C@H]1O [Penitrem A],scaled lipid accumulation score,library stock concentration: 7.9 mM,≤ -0.021 (inactive)
O=c1[nH]c2ccccc2n1C1CCN(CCCC(c2ccc(F)cc2)c2ccc(F)cc2)CC1 [Pimozide] [listing 1 of 3 here],scaled lipid accumulation score,,0.242 (inactive)
same,scaled lipid accumulation score,[1],0.021 (inactive)
O=C(CCCN1CCC(n2c(=O)[nH]c3ccccc32)CC1)c1ccc(F)cc1 [Benperidol],scaled lipid accumulation score,,0.202 (inactive)
O=c1[nH]c2ccccc2n1C1CCN(CCCC(c2ccc(F)cc2)c2ccc(F)cc2)CC1 [Pimozide] [listing 2 of 3 here],scaled lipid accumulation score,[1],1.15 (active)
O=c1[nH]c2ccccc2n1CCCN1CCC(n2c(=O)[nH]c3cc(Cl)ccc32)CC1 [Domperidone],scaled lipid accumulation score,,0.362 (inactive)
same,scaled lipid accumulation score,[5],0.062 (inactive)
same,scaled lipid accumulation score,library stock concentration: 4.7 mM,0.135 (inactive) and 0.071 (inactive)
O=c1[nH]c2ccccc2n1C1CCN(CCCC(c2ccc(F)cc2)c2ccc(F)cc2)CC1 [Pimozide] [listing 3 of 3 here],scaled lipid accumulation score,[1],1.21 (active)
O=c1[nH]c2ccccc2n1C1CCN(Cc2ccc(-c3[nH]c4cc5ncnc5cc4nc3-c3ccccc3)cc2)CC1 [Sigma A6730],scaled lipid accumulation score,[6],≤ 0 (inactive)
same,scaled lipid accumulation score,[7],≤ 0 (inactive)
same,scaled lipid accumulation score,[8],0.055 (inactive)
same,scaled lipid accumulation score,[1],0.683 (inactive)
